Source: PubChem BioAssay (several laboratories)
A selection: hits, their analogues and other compounds. The true share with any hit is near 5.4%.
APOBEC3G inh: APOBEC3G (human) deaminase inhibition; recombinant A3G, ssDNA deamination FAM/TAMRA fluorescence; inhibition, % at 20 µM; hit rate 0.28% among 330,000; AID 493012;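 active = inhibition of at least 40% at 20 µM, with no more than 30% in the related APOBEC3A deaminase screen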
Target sequence (Q9HC16 whole entry, looked up): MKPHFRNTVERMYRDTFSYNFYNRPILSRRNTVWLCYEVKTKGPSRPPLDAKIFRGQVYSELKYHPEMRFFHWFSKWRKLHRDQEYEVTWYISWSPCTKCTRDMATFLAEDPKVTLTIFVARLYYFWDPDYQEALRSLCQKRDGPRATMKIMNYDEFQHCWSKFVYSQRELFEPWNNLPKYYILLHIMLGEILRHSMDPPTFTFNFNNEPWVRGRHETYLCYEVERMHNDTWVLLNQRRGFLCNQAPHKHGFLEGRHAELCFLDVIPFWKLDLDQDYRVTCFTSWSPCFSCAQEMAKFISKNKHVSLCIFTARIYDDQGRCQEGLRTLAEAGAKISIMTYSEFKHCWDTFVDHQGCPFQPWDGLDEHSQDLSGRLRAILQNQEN
A3A deaminase: inhibitors of human APOBEC3A DNA deaminase. P31941. recombinant A3A, FAM/TAMRA ssDNA deamination fluorescence. inhibition, % at 20 µM. hit rate 0.41% among 330,000;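 active = at least 40% inhibition at 20 µM here, with at most 30% in a related deaminase screen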
PHOSPHO1 inh: inhibitors of human PHOSPHO1 phosphatase; recombinant PHOSPHO1, absorbance phosphatase assay; AID 1565; inhibition, % at 13.3 µM; Q8TCT1; hit rate 1.1% among 290,000; in the data active = inhibition above about 60%
ALR inh: inhibitors of human sulfhydryl oxidase ALR; purified ALR, DTT oxidation, H2O2 HRP-luminol luminescence; inhibition, % (test concentration not listed); hit rate 3.8% among 290,000;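 active = mean replicate inhibition above about 79%, with every replicate also reaching it, limit read from the data; inconclusive = only one of the two criteria met; inactive = mean below limit and not every replicate reaching it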
Target sequence (P55789 whole entry, looked up): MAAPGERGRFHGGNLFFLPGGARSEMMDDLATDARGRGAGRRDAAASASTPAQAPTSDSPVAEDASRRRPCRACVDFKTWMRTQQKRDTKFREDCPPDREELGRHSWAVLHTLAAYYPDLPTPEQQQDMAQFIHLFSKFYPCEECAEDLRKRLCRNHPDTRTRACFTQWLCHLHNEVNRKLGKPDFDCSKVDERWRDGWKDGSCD
rCAG binder: molecules binding r(CAG) RNA repeats; r(CAG) RNA repeat, TO-PRO-1 dye displacement fluorescence; inhibition, % at 3 µM; hit rate 1.3% among 370,000; AID 651821;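 active = inhibition above the plate cutoff, the mean of all test compounds on that plate plus 3 SD, cut at about 35% in these data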;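 note: higher means more dye released from RNA so lower well fluorescence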
aDG glyco up: increases alpha dystroglycan glycosylation; Pro5-aDG cells, alpha-DG glycosylation AlphaScreen (IIH6); 0% Pro5, 100% B10-LARGE cell signal; activation, % at 10 µM; hit rate 0.22% among 360,000; AID 624168;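 active = activation of at least 8% versus controls, or a plate z-score of at least 8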;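 note: Pro5 are CHO cells carrying HIG-tagged alpha-DG that lacks glycosylation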
Numbers stand for hits; – = inactive; ? = inconclusive; · = no result given.

SMILES	APOBEC3G inh	A3A deaminase	PHOSPHO1 inh	ALR inh	rCAG binder	aDG glyco up
COc1ccc(C2CC(=O)C(c3ccc(C(N)=O)cc3)=CN2Cc2ccccc2)cc1 (configuration not stated)	·	·	·	·	–	·
COc1ccc(NC(=O)N(C)[C@H]2C[C@H]3c4[nH]c5c(-c6ccccc6)cccc5c4CCN3C(=O)[C@H]2[C@H](C)O)cc1	·	·	·	·	–	·
C/C(=N\NC(=O)c1ccccc1O)c1c(O)cc(C)oc1=O	–	–	–	–	–	–
COc1cc(/C=N/NC(=O)Cn2cnc3ccccc3c2=O)ccc1O	–	–	–	84	–	–
Cc1cccc(Cn2cc(COC(=O)NCC(C)C)nn2)c1	·	·	·	·	–	·
CC1=NN(c2ccc(C(=O)O)c(N)c2)C(=O)C1	–	–	62.8	–	–	–
Cc1cc(C)cc(N(CC(=O)NC2CCC(C)CC2)S(=O)(=O)c2ccc([N+](=O)[O-])cc2)c1 (configuration not stated)	·	·	·	·	–	·
COc1ccc(C2SCC(=O)N2c2ccc(F)cc2)cc1 (configuration not stated)	–	–	–	99	–	–
CCOC(=O)CC[C@@H]1CC[C@]2(CCCN(C(=O)c3ccc4ccccc4n3)C2)O1	·	·	·	·	–	·
Cc1ccc(-c2n[nH]c(=S)n2/N=C/c2c(C)[nH]n(-c3ccccc3)c2=O)cc1	–	–	–	98.5	–	–
CC(C)[C@H](NC(=O)[C@@H](N)Cc1ccccc1)C(=O)N1CCC2CCN(Cc3ccccc3)CC21 (some centres not stated)	·	·	·	·	–	·
CCOC(=O)c1c(N)sc2c1CCS(=O)(=O)C2	–	–	78.9	·	–	–
Cc1cc(C)n(CC(O)CN2c3ccccc3Sc3ccccc32)n1 (configuration not stated)	–	–	–	99	–	–
Cc1cnc(C(=O)OCc2ccc(Br)cc2)cn1	–	–	–	·	–	–
O=C(CCS(=O)(=O)c1ccccc1)N1CCN(c2ccccc2)CC1	–	–	–	99	–	–
CCCCOc1ccc(-c2nnn(CC(=O)NCc3ccco3)n2)cc1	–	–	–	–	–	–
Cc1nn2c(-c3cccc(NC(=O)CSc4nc5ccccc5o4)c3)nnc2c2ccccc12	–	–	–	99	–	–
COc1cc(C(=S)N2CCC(C(N)=O)CC2)ccc1O	–	–	–	–	–	–
CC(=O)c1cc(-c2ccccc2)n(CC(=O)NCc2ccccc2)c1C	·	·	·	·	–	·
COc1ccc(CCNC(=O)CSCC(=O)Nc2ccccc2)cc1OC	–	–	–	–	–	–
CCOC(=O)[C@]12CCCCC/C=C\1N(CCc1ccc(Cl)cc1)C(=O)[C@H]2CC(=O)NCc1ccc(OC)c(OC)c1	·	·	·	·	–	·
OCCN1CCN(CCCN2c3ccccc3Sc3ccc(C(F)(F)F)cc32)CC1	–	–	–	98	–	–
Cc1cc(C(=O)NP(=O)(N2CCOCC2)N2CCOCC2)c(C)n1-c1ccc(Br)cc1	–	–	–	–	–	–
CCCNC(=O)Nc1ccc(C)cc1C	–	–	–	–	–	–
COc1ccc(-c2nc(CS(=O)CC(=O)NC3CCCc4ccccc43)c(C)o2)cc1OC (configuration not stated)	–	–	–	99	–	–
SMILES	APOBEC3G inh	A3A deaminase	PHOSPHO1 inh	ALR inh	rCAG binder	aDG glyco up
CCc1nc2c(OCCOc3ccc(F)cc3)cccn2c1N(C)C(=O)C(C)C	·	·	·	·	–	–
Nc1ccc(-n2cc(-c3ccccc3)[nH]c2=S)cc1	–	–	–	90.7	–	–
Cc1ccc(OCCC(=O)N2CCN(c3ccc(O)cc3)CC2)cc1	–	–	–	100	–	–
CC1(C(=O)NS(=O)(=O)c2cccc(F)c2)CCN1C(=O)Cc1cccs1 (configuration not stated)	·	·	·	·	–	–
CCN(CC)c1ccc(NC(=O)Nc2ccc(C(C)=O)cc2)cc1	–	–	85	–	–	–
COc1ccc(N2CCN(C(=O)CSc3nnc(-c4cccnc4)n3-c3ccccc3)CC2)cc1	–	–	–	94	–	–
C/C=C(/C)C(=O)Nc1cccc(C2=NOC3(C2)C[C@@H](C(N)=O)N(C(=O)CC(c2ccccc2)c2ccccc2)C3)c1 (some centres not stated)	–	–	–	–	–	–
CC1(C)CC(=O)C2=C(C1)Nc1ccccc1NC2c1cccs1 (configuration not stated)	–	–	–	99	–	–
COc1cccc(-n2c(COc3ccc(C)cc3)nnc2SCC(N)=O)c1	–	–	–	–	–	–
COc1ccccc1N1CCN(C(=O)CSc2ncccc2-c2nc3ccccc3[nH]2)CC1	–	–	98	·	–	–
O=[N+]([O-])c1ccc(-c2cn(-c3ccccc3)c(=S)[nH]2)cc1	–	–	–	–	–	–
O=C(CSc1ccccc1)NC1CCCCN(Cc2cccc(Cl)c2)C1=O (configuration not stated)	·	·	·	·	–	·
O=C(Nc1nccs1)c1ccc2ccccc2c1	–	–	–	–	–	–
CCCCn1c(SCC(=O)c2cc(OC)ccc2OC)nc2cc(S(N)(=O)=O)ccc21	–	–	65.4	–	–	–
Nn1c(=O)c2ccccc2n2c(SCc3ccccc3)nnc12	–	–	–	–	–	–
COc1cc(/C=N/NC(=O)/C(=C/c2ccccc2)CCO)ccc1O	–	–	–	99.3	–	–
O=C(Nc1n[nH]c(=S)s1)c1ccc2ccccc2c1	–	–	–	97.9	–	–
Cc1ccc(/C(O)=C2/C(=O)C(=O)OC2c2ccc(Cl)cc2)cc1 (configuration not stated)	–	–	–	92	–	–
CCn1c2ccccc2c2cc(NC(=O)COC(=O)c3cc(Cl)cc(Cl)c3)ccc21	·	·	·	·	–	·
CCOc1ccc2nc(-c3ccccc3)[nH]c2c1	–	–	–	–	–	–
CCOc1cc(/C=C/c2cccc[n+]2C)ccc1O	–	–	–	–	–	–
CN1[C@H](Cc2ccccc2)COc2cccc(F)c2S1(=O)=O	·	·	·	·	–	·
COc1ccc(OC)c(-c2cc(C(=O)Nc3cccc(Cl)c3)no2)c1	–	–	–	–	–	–
Nc1cc(=O)[nH]c(SCC(=O)c2ccc(F)cc2)n1	–	–	–	98	–	–
Oc1c(C=C2N=c3ccccc3=N2)sc(=S)n1-c1ccccc1	–	–	–	·	–	–
SMILES	APOBEC3G inh	A3A deaminase	PHOSPHO1 inh	ALR inh	rCAG binder	aDG glyco up
Clc1ccccc1-c1nc(/C=N/N2CCOCC2)c2ccccn12	–	–	–	·	–	–
O=C(O)CCCN1C(=O)/C(=C\c2ccco2)SC1=S	·	·	–	·	–	–
O=c1nc2n(c3sc4c(c13)CCCC4)C(CBr)CS2 (configuration not stated)	–	–	–	86.1	–	–
Cc1ccc(NC(=O)CSC2=Nc3ccccc3C3CC=NN23)c(C)c1 (configuration not stated)	–	–	–	–	–	–
CC(=O)Nc1ccc(C(=O)CSc2nc3ccccc3n2CC(=O)N2CCCC2)cc1	–	–	71	–	–	–
CCOC(=O)Cc1csc(NC(=O)CSc2nnnn2-c2ccc(CC)cc2)n1	–	–	–	–	–	–
O=c1c2ccccc2[nH]c(=S)n1CCCN1CCOCC1	–	–	–	87	–	–
